Assay results published in PubChem BioAssay AID1672 (Johns Hopkins Ion Channel Center, 2009).
About 2,600 (0.84%) of roughly 310,000 compounds were called active.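 The calls were made as follows: active = fluorescence ratio B-score at or below minus 3 SD of library scores, with starting-brightness B-score within 2 SD (cut at about -4.2 in these data); inactive = the rest.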 For the sample, actives were picked, then their nearest neighbours and some compounds at random.

Each compound was assayed against Inward rectifier potassium channel 2 (Mus musculus) (UniProt P35561) (assay: inhibitors of mouse Kir2.1 inward-rectifier potassium channel (AID 1672;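 also: channel flux triggered by added potassium and thallium sulfate stimulus; B-score of peak minus minimum fluorescence over baseline after thallium stimulus; more negative B-score means stronger Kir2.1 block with less thallium influx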)). Settings: HEK293-Kir2.1, FluxOR thallium flux fluorescence; at 10 µM; hits give low values.
Chain of Inward rectifier potassium channel 2 (Mus musculus) (P35561 whole entry, looked up): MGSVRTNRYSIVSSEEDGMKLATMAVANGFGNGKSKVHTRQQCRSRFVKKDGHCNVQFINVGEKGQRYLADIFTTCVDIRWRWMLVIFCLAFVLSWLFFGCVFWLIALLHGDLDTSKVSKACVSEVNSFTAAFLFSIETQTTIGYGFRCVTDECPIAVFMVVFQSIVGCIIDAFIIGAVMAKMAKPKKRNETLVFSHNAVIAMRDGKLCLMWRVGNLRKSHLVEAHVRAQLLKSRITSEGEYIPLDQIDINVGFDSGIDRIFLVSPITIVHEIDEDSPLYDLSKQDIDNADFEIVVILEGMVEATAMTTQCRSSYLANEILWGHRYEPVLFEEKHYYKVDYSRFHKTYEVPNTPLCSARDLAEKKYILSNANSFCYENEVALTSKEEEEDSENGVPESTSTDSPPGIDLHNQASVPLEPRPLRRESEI

B-score, inactive:
CCOc1cc(C(=O)Nc2ccc(S(=O)(=O)Nc3cnc4ccccc4n3)cc2)cc(OCC)c1OCC 1.91
CCCCCCn1c(CN2CCCCC2)nc2c1c(=O)n(C)c(=O)n2C -1.63
CCc1ccc(C(=O)NNC(=O)C2CCN(c3ncnc4sc(C)c(C)c34)CC2)cc1 -1.35
O=C(COC(=O)c1cccs1)Nc1ccccc1Cl -0.93
Cc1ccc(-c2csc(NC(=O)C3=COCCO3)n2)cc1C 0.03
O=C1CSC(c2ccccc2)N1c1nc(-c2ccc(Cl)cc2Cl)cs1 (stereo unspecified) 0.4
O=C(Nc1nc2ccc([N+](=O)[O-])cc2s1)c1ccc(S(=O)(=O)N2CCCc3ccccc32)cc1 1.56
CC(CN1CCCCC1)c1ccccc1 (stereo unspecified) -0.88
COc1cccc(NC(=O)CSc2nccn(-c3ccc4c(c3)OCCO4)c2=O)c1 -0.69
COc1ccc(NC(=S)NCC2CCN(c3ccc(OC)cc3)C2)cc1 (stereo unspecified) 1.12
CCCCOC(=O)Cn1c(=N)n(CCN(CC)CC)c2ccccc21 1.01
O=C(COc1coc(CN2CCN(c3ccccc3)CC2)cc1=O)Nc1ccccc1F -0.62
O=C(Nc1ccc(-c2cscn2)cc1)C1CCCN(Cc2ccc(CO)o2)C1 (stereo unspecified) -0.77
O=C(NCCC1CCCCN1S(=O)(=O)c1cccs1)C(=O)Nc1ccc(F)cc1F (stereo unspecified) -1.66
O=C(Nc1cnn(Cc2ccc(Cl)cc2)c1)C1CCCC1 -1.43
CC1CN(C(=O)CCC(=O)NC2CCN(Cc3ccccc3)CC2)c2ccccc2O1 (stereo unspecified) 2.27
O=C(Cc1ccccc1)NCc1ccc(F)cc1 0.8
O=C(COc1coc(CN2CCN(c3ccccc3)CC2)cc1=O)N1CCc2ccccc21 0.28
O=C(CNC(=O)C12CC3CC(CC(C3)C1)C2)OCC(=O)N1CCCCC1 1.97
COc1ccc(C#Cc2c(-c3ccc(OC)cc3)oc3ccc(-c4ccc5c(c4)OCO5)cc23)cc1 0.43
CCOc1cc2ccccc2cc1C(=O)Nc1ccccn1 1.1
O=C(c1ccc(NS(=O)(=O)c2ccc3[nH]c(=O)[nH]c3c2)cc1)N1CCCCC1 -0.24
Cc1ccc2nc(Nc3ccccc3)cc(C)c2c1 1.96
CC1=NCCN1S(=O)(=O)c1cccc([N+](=O)[O-])c1 0
COc1cccc(CNC(=O)C(=O)NCCC2CCCCN2S(=O)(=O)c2ccc(C)cc2)c1 (stereo unspecified) -0.02
C=C(C)CNC(=O)c1ccc(OC2CCN(C(=O)COC)CC2)cc1 2.19
O=C(Oc1ccc(-c2nnco2)cc1)c1ccc(F)c(S(=O)(=O)N2CCOCC2)c1 0.69
CCCCCC(=O)N1CCN(S(=O)(=O)c2ccc3c(c2)OCCCO3)CC1 -1.7
Cn1c(SCC(=O)c2ccccc2)ncc(C(=O)Nc2ccc(F)cc2)c1=O 1.98
COc1ccc(CCN=C2SCC(=O)N2C)cc1OC 0.11
CCN(CC)c1ccc(NC(=O)c2ccc(=O)[nH]c2)cc1S(=O)(=O)Nc1ccc(OC)cc1 0.31
COc1ccccc1NC(=O)Nc1nc(CC(=O)Nc2ccccc2F)cs1 -0.89
O=C(NC(Cc1ccccc1)C(=O)N1CCCC(C(F)(F)F)C1)c1ccccc1 (stereo unspecified) -0.03
Clc1ccc(-c2cc(-c3ccccn3)on2)c(Cl)c1 0.99
C=CCNC(=O)COc1coc(CN2CCN(Cc3ccccc3)CC2)cc1=O 0.45
Fc1ccccc1Cn1cnc(NC(=S)NCCc2ccccc2)n1 1.75
O=C(NN1CCOCC1)c1cccc(F)c1 0.11
CC(C)c1ccc(S(=O)(=O)N2CCN(C(=O)CN3C(=O)NC(C)(c4ccccc4)C3=O)CC2)cc1 (stereo unspecified) -0.17
CCNC(=S)NNC(=O)C1CCN(Cc2ccccc2)CC1 -0.93
CCOc1ccccc1OCCCNCc1ccccc1 -3.69
O=C(c1ccc(Cl)s1)N(Cc1nnc(-c2ccccc2Cl)o1)C1CC1 1.76
CCN(CC(=O)Nc1cc(Cl)ccc1C)C(=O)Cn1c(=O)cnc2ccccc21 -0.02
Brc1cnc2ccccc2c1N1CCCCC1 0.77
Cc1ccc(C(C)C)cc1OCCN1CCCC1 -1.08
CC1CCC2(CC1)NC(=O)N(CC(=O)c1ccc3c(c1)OCO3)C2=O (stereo unspecified) 0.27
Cc1ccc(S(=O)(=O)N(Cc2cccc([N+](=O)[O-])c2)C(=O)N2CCN(C)CC2)cc1 1.58
COc1cc(OC)c2ccc(=O)oc2c1C(CCN1CCN(c2ccccc2)CC1)c1ccc2c(c1)OCO2 (stereo unspecified) -0.17
CC(=O)c1ccc(S(=O)(=O)NC2CC(=O)N(c3ccc4c(c3)OCCO4)C2)cc1 (stereo unspecified) 2.09
CC(C)(C)NCCCOc1ccc(Cl)cc1C(C)(C)C -3
COc1ccccc1-c1nc(SC)n[nH]1 0.18

B-score, active:
Cc1ccc2nc(NC(=O)CSc3nc(=O)n(CCCN(C)C)c4c3CCC4)sc2c1 -4.83
CC1CN(C(=O)CCC(=O)NCCCN2CCC(Cc3ccccc3)CC2)c2cc(Cl)ccc2O1 (stereo unspecified) -9.24
Cc1ccc2nc(C)c3c(c2c1)N(c1ccccc1)CC3 -13.2
CCc1ccc(-c2nn(-c3ccccc3)cc2CSC(=N)N)cc1 -10.6
CCOC(=O)c1c(C)[nH]c(C)c1S(=O)(=O)NCCCc1ccco1 -4.22
Clc1c(OCCCn2ccnc2)ccc2ccccc12 -7.14
COc1ccc(/C=C/CN2CCCC(C(=O)c3cc(F)ccc3F)C2)cc1 (stereo unspecified) -4.21
Clc1cccc(Cl)c1OCCOCCNCc1ccccc1 -7.4
CCn1c(=O)cc(SCC(=O)NCCC2=CCCCC2)c2ccccc21 -8.59
Cc1ccc(Nc2c3c(nc4ccccc24)CCC3)cc1 -15.2
CC1(C)NC(=O)N(CCCCSc2ccc(Cl)cc2)C1=O -6.38
